Test results taken from PubChem BioAssay.
Some of the results follow. Activity calls are given as the source filed them.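 How the source made its calls, unless noted: active means drop in membrane potential signal beyond 5 SD of the control wells in both duplicate plates; inactive means the rest.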

Each compound was assayed on Transient receptor potential cation channel subfamily C member 4 (mouse) (assay: off-target membrane potential effects via mouse TRPC4 – cell-based, HEK293 TRPC4/mu-opioid, membrane potential dye, selectivity assay for TRPC6 modulator project, confirmation (AID 488927;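 active means membrane potential signal moved up or down beyond 5 SD of buffer control wells, in both duplicate plates, actives on both sides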;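 on percent change from control (negative = decrease, positive = increase): plate controls were assay buffer wells for no effect and DAMGO maximal-effect wells for full effect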)). Settings: membrane potential fluorescence, at 10 µM.

Row | Compound | percent change from control (negative = decrease, positive = increase) | outcome
1 | OCCC1CN(Cc2ccc3nsnc3c2)CCN1C1CCCCC1 (stereo not given) | 18% (active) | 
2 | Cc1cccc(-[n+]2c(-c3cccc(Br)c3)[nH]c3nc4ccccc4nc32)c1 |  | inactive
3 | N=c1c2c3c(sc2ncn1CCCN1CCOCC1)CCCCC3 |  | inactive
4 | O=C1CN(C(=O)c2ccccc2F)C(c2ccc(F)cc2)c2cc(F)ccc2N1 (stereo not given) | 26.5% (active) | 
5 | Nc1ccc(C(=O)N2CCN(S(=O)(=O)c3ccc(Cl)cc3)CC2)cc1[N+](=O)[O-] |  | inactive
6 | COC(=O)c1c(NC(=O)c2ccc(S(=O)(=O)N3CCOCC3)cc2)sc2c1CCN(C(C)C)C2 | -33% (active) | 
7 | CCOc1nc(NCCN2CCOCC2)nc(Nc2ccc(C)cc2)n1 | 15% (active) | 
8 | Cc1cccc(NC(=S)NCCN(C2CCCCC2)C2CCCC2)c1 | 24.5% (active) | 
9 | COc1ccc(Cl)cc1NC(=O)CCS(=O)(=O)c1cc2c(cc1C)NC(=O)CO2 | -9.5% (active) | 
10 | CCN1CCN(c2ccc([N+](=O)[O-])cc2C(=O)c2ccc(Cl)cc2)CC1 | 20.5% (active) | 
11 | N=c1c2c3c(sc2nc2n1CCCCC2)CCCC3 | -22.5% (active) | 
12 | Cc1nc(C(=O)NCc2ccccc2)sc1C1(C)CC(c2cccnc2)=NO1 (stereo not given) |  | inactive
13 | CC(C)c1ccc(NC(=O)Cn2ncc3ccccc32)cc1 |  | inactive
14 | Cc1nc(N=C(N)N)nc2c(C)cccc12 | -42.5% (active) | 
15 | CCCCN(CCCC)CC(O)Cn1c2ccccc2c(=O)c2ccccc21 (stereo not given) |  | inactive
16 | Nc1c(C(=O)c2cccs2)sc2nsc(SCCN3CCCCC3)c12 | 174% (active) | 
17 | Clc1ccc(-n2nnnc2-c2cnc(-c3ccccn3)nc2-c2cccs2)cc1 | 19.5% (active) | 
18 | CCc1ccc(-c2cc(C(=O)NN3CCN(C)CC3)c3ccccc3n2)cc1 |  | inactive
19 | C/C(=N\Nc1nc2ccccc2[nH]1)c1cccs1 | -24% (active) | 
20 | COc1ccc(-c2nnc(NC(=O)CS(=O)(=O)c3ccc(Cl)cc3)o2)c(OC)c1 |  | inactive

Row | Compound | percent change from control (negative = decrease, positive = increase) | outcome
21 | CCCN(CCc1ccccc1)C1CCc2c(O)cccc2C1 (stereo not given) | 45.5% (active) | 
22 | CCN1CCN(c2nc(Nc3cc(OC)ccc3OC)nc(Nc3cc(OC)ccc3OC)n2)CC1 |  | inactive
23 | COc1ccc(Br)cc1/C=N/n1c(C)nnc1C | 10% (active) | 
24 | CN1CCN(C(=O)N2c3ccccc3CCc3ccccc32)CC1 | 14.5% (active) | 
25 | CC(C)C(c1nnnn1CCc1ccccc1)N1CCN(C(=O)c2ccco2)CC1 (stereo not given) | 27.5% (active) | 
26 | O=C(c1ccc(-n2cnnn2)cc1)N1CCN(C(c2ccccc2)c2ccccc2)CC1 | 18.5% (active) | 
27 | COC(=O)c1ccccc1NC(=O)C1CCN(S(=O)(=O)c2cc(OC)ccc2OC)CC1 | 13% (active) | 
28 | CCOc1ccc(/C(O)=C2/C(=O)C(=O)N(Cc3cccnc3)C2c2ccc(N(C)C)cc2)c(C)c1 (stereo not given) |  | inactive
29 | CSCCC(NC(=O)c1ccc(=O)n(C)n1)c1nc2ccccc2[nH]1 (stereo not given) |  | inactive
30 | COc1cc(CNCCN(C)C)ccc1OCc1c(F)cccc1Cl | 15.5% (active) | 
31 | CCCc1cc(=O)oc2c(C)c(O)c(CN3CCCCC3)cc12 |  | inactive
32 | CN1CCN(c2ccc([N+](=O)[O-])c(Sc3nc4ccccc4[nH]3)c2)CC1 | -14.5% (active) | 
33 | N=c1n(CCc2ccccc2)c2ccccc2n1Cc1ccccc1F | 20.5% (active) | 
34 | CN(C)c1ccc(/C=C2\NC(=S)N(Cc3ccccc3)C2=O)cc1 | 126% (active) | 
35 | Cc1c(CCOC(=O)CC23CC4CC(CC(C)(C4)C2)C3)sc[n+]1Cc1ccc([N+](=O)[O-])cc1 | -29.5% (active) | 
36 | CCCCc1nc(NCCN)c(C#N)c2c1CSC(C)(C)C2 |  | inactive
37 | CCOC(=O)c1sc2nc(CSCC(=O)OCc3ccc(C(=O)OC)o3)[nH]c(=O)c2c1C |  | inactive
38 | O=[N+]([O-])c1ccccc1Nc1ccc(O)cc1 | -32% (active) | 
39 | CC(=O)c1cc(NC(=O)c2ccccc2)c(=O)oc1/C=C/N(C)C | 43% (active) | 
40 | CCC(C)NCCOCCOc1ccc(Br)cc1C (stereo not given) | 21% (active) | 

What follows are compounds tested on TRPC4 (transient receptor potential cation channel C4), mouse (assay: DAMGO-evoked mouse TRPC4 response blockade – cell-based, second screen, HEK293 TRPC4/mu-opioid, membrane potential dye, selectivity assay for TRPC6 modulator project, confirmation (AID 488928;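 further: TRPC4 counter screen for TRPC6 hits run under conditions tuned for TRPC6 not TRPC4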)). Settings: membrane potential dye fluorescence, at 10 µM, stimulated with maximal-effect DAMGO; stronger effect = higher value.

Row | Compound | inhibition | outcome
41 | OCCC1CN(Cc2ccc3nsnc3c2)CCN1C1CCCCC1 (stereo not given) | 37% (active) | 
42 | Cc1cccc(-[n+]2c(-c3cccc(Br)c3)[nH]c3nc4ccccc4nc32)c1 | 51% (active) | 
43 | N=c1c2c3c(sc2ncn1CCCN1CCOCC1)CCCCC3 | 52.5% (active) | 
44 | O=C1CN(C(=O)c2ccccc2F)C(c2ccc(F)cc2)c2cc(F)ccc2N1 (stereo not given) |  | inactive
45 | Nc1ccc(C(=O)N2CCN(S(=O)(=O)c3ccc(Cl)cc3)CC2)cc1[N+](=O)[O-] |  | inactive
46 | COC(=O)c1c(NC(=O)c2ccc(S(=O)(=O)N3CCOCC3)cc2)sc2c1CCN(C(C)C)C2 | 37.5% (active) | 
47 | CCOc1nc(NCCN2CCOCC2)nc(Nc2ccc(C)cc2)n1 |  | inactive
48 | Cc1cccc(NC(=S)NCCN(C2CCCCC2)C2CCCC2)c1 | 68.5% (active) | 
49 | COc1ccc(Cl)cc1NC(=O)CCS(=O)(=O)c1cc2c(cc1C)NC(=O)CO2 |  | inactive
50 | CCN1CCN(c2ccc([N+](=O)[O-])cc2C(=O)c2ccc(Cl)cc2)CC1 | 63.5% (active) | 
51 | N=c1c2c3c(sc2nc2n1CCCCC2)CCCC3 | 55.5% (active) | 
52 | Cc1nc(C(=O)NCc2ccccc2)sc1C1(C)CC(c2cccnc2)=NO1 (stereo not given) |  | inactive
53 | CC(C)c1ccc(NC(=O)Cn2ncc3ccccc32)cc1 |  | inactive
54 | Cc1nc(N=C(N)N)nc2c(C)cccc12 | 60% (active) | 
55 | CCCCN(CCCC)CC(O)Cn1c2ccccc2c(=O)c2ccccc21 (stereo not given) | 85.5% (active) | 
56 | Nc1c(C(=O)c2cccs2)sc2nsc(SCCN3CCCCC3)c12 |  | inactive
57 | Clc1ccc(-n2nnnc2-c2cnc(-c3ccccn3)nc2-c2cccs2)cc1 |  | inactive
58 | CCc1ccc(-c2cc(C(=O)NN3CCN(C)CC3)c3ccccc3n2)cc1 | 41% (active) | 
59 | C/C(=N\Nc1nc2ccccc2[nH]1)c1cccs1 | 85% (active) | 
60 | COc1ccc(-c2nnc(NC(=O)CS(=O)(=O)c3ccc(Cl)cc3)o2)c(OC)c1 |  | inactive

Row | Compound | inhibition | outcome
61 | CCCN(CCc1ccccc1)C1CCc2c(O)cccc2C1 (stereo not given) | 68.5% (active) | 
62 | CCN1CCN(c2nc(Nc3cc(OC)ccc3OC)nc(Nc3cc(OC)ccc3OC)n2)CC1 | 55.5% (active) | 
63 | COc1ccc(Br)cc1/C=N/n1c(C)nnc1C |  | inactive
64 | CN1CCN(C(=O)N2c3ccccc3CCc3ccccc32)CC1 |  | inactive
65 | CC(C)C(c1nnnn1CCc1ccccc1)N1CCN(C(=O)c2ccco2)CC1 (stereo not given) |  | inactive
66 | O=C(c1ccc(-n2cnnn2)cc1)N1CCN(C(c2ccccc2)c2ccccc2)CC1 |  | inactive
67 | COC(=O)c1ccccc1NC(=O)C1CCN(S(=O)(=O)c2cc(OC)ccc2OC)CC1 |  | inactive
68 | CCOc1ccc(/C(O)=C2/C(=O)C(=O)N(Cc3cccnc3)C2c2ccc(N(C)C)cc2)c(C)c1 (stereo not given) |  | inactive
69 | CSCCC(NC(=O)c1ccc(=O)n(C)n1)c1nc2ccccc2[nH]1 (stereo not given) |  | inactive
70 | COc1cc(CNCCN(C)C)ccc1OCc1c(F)cccc1Cl | 49% (active) | 
71 | CCCc1cc(=O)oc2c(C)c(O)c(CN3CCCCC3)cc12 |  | inactive
72 | CN1CCN(c2ccc([N+](=O)[O-])c(Sc3nc4ccccc4[nH]3)c2)CC1 | 58.5% (active) | 
73 | N=c1n(CCc2ccccc2)c2ccccc2n1Cc1ccccc1F | 90.5% (active) | 
74 | CN(C)c1ccc(/C=C2\NC(=S)N(Cc3ccccc3)C2=O)cc1 |  | inactive
75 | Cc1c(CCOC(=O)CC23CC4CC(CC(C)(C4)C2)C3)sc[n+]1Cc1ccc([N+](=O)[O-])cc1 |  | inactive
76 | CCCCc1nc(NCCN)c(C#N)c2c1CSC(C)(C)C2 | 56.5% (active) | 
77 | CCOC(=O)c1sc2nc(CSCC(=O)OCc3ccc(C(=O)OC)o3)[nH]c(=O)c2c1C |  | inactive
78 | O=[N+]([O-])c1ccccc1Nc1ccc(O)cc1 | 61.5% (active) | 
79 | CC(=O)c1cc(NC(=O)c2ccccc2)c(=O)oc1/C=C/N(C)C | 35.5% (active) | 
80 | CCC(C)NCCOCCOc1ccc(Br)cc1C (stereo not given) |  | inactive
